Eight molecules from PubChem BioAssay can be followed below.

The structures appear in SMILES notation. Activity calls are given as the source filed them.

The target of test [1] is Albumin (Bos taurus) (UniProt P02769). The experiment in a line: bovine serum albumin binders on microarray, profiling panel, artefact control for SMM control protein annotation, biochemical, small-molecule microarray, Alexa647 label, 635/667 nm fluorescence (AID 1118).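 Further: score merges 667 nm emission intensity and signal-to-noise per printed compound spot.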 The note with it: BSA-A647 binding, fluorescence 635 nm, higher = more signal.
The nature of test [2]: small-molecule microarray binders of probe aXIP, primary screen, biochemical, NeuroSMM set, 635/667 nm fluorescence (AID 1119).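 Further: probe is the protein aXip251-270 applied at 1 µg/mL to compound-printed slides; binding of probe to printed compounds measured as 667 nm fluorescence plus signal to noise.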 The note with it: higher = more signal, called active from +8 up or from −8 down.
Test [3] in a line: small-molecule binders of probe aNOTCH3, primary screen, biochemical, small-molecule microarray, 635/667 nm fluorescence (AID 1120).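 Further: probe is a biotin-tagged antibody raised against NOTCH3 rather than NOTCH3 protein; score merges spot fluorescence near 667 nm with spot signal to noise.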 The note with it: higher = more signal.
Test [4] in a line: small-molecule binders of probe aNOTCH2, primary screen, biochemical, small-molecule microarray, 635/667 nm fluorescence (AID 1121).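 Further: score merges feature fluorescence read at 667 nm with its signal to noise.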 The note with it: higher = more signal.
For test [5], the target named is Carbonic anhydrase 2 (Homo sapiens) (UniProt P00918). The experiment in a line: CAII small-molecule binders, profiling panel, biochemical, small-molecule microarray, Alexa647-labelled CAII (AID 1122). The note with it: CAII-A647 binding fluorescence, higher = more signal.
A short description of test [6]: COS7 lysate on small-molecule microarray, probe aHis, 635 nm (AID 1123).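 Further: z-score combines 667nm fluorescence intensity with signal-to-noise per printed compound spot.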 The note with it: COS7 cell lysate, fluorescence, higher = more signal.
Test [7] is described as follows: compound binding in COS7 lysate, probe aLAP1, primary screen, cell lysate, small-molecule microarray (AID 1124).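 Further: lysate comes from COS7 cells expressing LAP1 and is applied at 0.3 µg/mL; score merges spot fluorescence near 667 nm with signal-to-noise over triplicate slides.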 The note with it: probe aLAP1, fluorescence, higher = more signal.
In test [8] the test system is Sam68 (KHDRBS1). As to the kind of experiment: Sam68 small-molecule binders, primary screen, biochemical, small-molecule microarray, 635 nm fluorescence (AID 1125).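 Further: score merges 667 nm channel intensity with signal to noise over triplicate slides.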 The note with it: small-molecule microarray binding, higher = more signal.
The subject of test [9] is Chordin-like protein 2 (CHRDL2). As to the kind of experiment: CHRDL2 small-molecule binders, primary screen, biochemical, small-molecule microarray, 635 nm fluorescence (AID 1126).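 Further: printed compound slides probed with Chrdl2 protein at 4 µg/mL for 1 h at 4 C; score merges 667 nm emission intensity with signal to noise over three replicate slides.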 The note with it: small-molecule microarray binding, fluorescence 635 nm; higher = more signal.
The target of test [10] is Concanavalin-A (Canavalia ensiformis) (UniProt P02866). As to the kind of experiment: ConA small-molecule binders, primary screen, artefact control for SMM control protein annotation, biochemical, small-molecule microarray, Alexa647 label, 635 nm (AID 1127).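 Further: z combines 667 nm emission intensity with signal-to-noise across three replicate slides.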 The note with it: ConA-A647 binding fluorescence, higher = more signal.
Test [11] is described as follows: anti-His antibody binders, primary screen, artefact control for SMM control protein annotation, biochemical, small-molecule microarray, 635 nm fluorescence (AID 1128).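 Further: score merges feature fluorescence with signal-to-noise for each printed compound spot.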 The note with it: anti-His Alexa647 antibody binding, higher = more signal.
Test [12] has as its system Human papillomavirus type 1a E7 protein (residues 1-88). As to the kind of experiment: HPV1a E7 small-molecule binders, primary screen, biochemical, small-molecule microarray, residues 1-88, 635 nm (AID 1129). The note with it: small-molecule microarray binding, fluorescence 635 nm; higher = more signal.
Test [13] has as its target Focal adhesion kinase 1 (Homo sapiens) (UniProt Q05397). The experiment in a line: small-molecule microarray binders of FAK, primary screen, biochemical, 635/667 nm fluorescence, BSA, DTT (AID 1130).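 Further: composite of spot emission at 667 nm and signal to noise over triplicate slides.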 The note with it: PTK2 binding, 635 nm fluorescence, higher = more signal.
Test [14] deals with Fibrinogen (Alexa647-labelled). As to the kind of experiment: fibrinogen binders on compound microarrays, profiling panel, artefact control for SMM control-protein annotation, biochemical, small-molecule microarray, 635/667 nm fluorescence (AID 1131).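 Further: z-score merges 667 nm fluorescence with per-spot signal-to-noise over triplicate slides.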 The note with it: fibrinogen-A647 binding fluorescence, higher = more signal.
Test [15] concerns the target Follistatin (Homo sapiens) (UniProt P19883). The experiment in a line: follistatin binders on small-molecule microarrays, primary screen, biochemical, small-molecule microarray, 635/667 nm fluorescence (AID 1132). The note with it: FST binding, 635 nm fluorescence, higher = more signal.
For test [16], the target named is Fibroblast growth factor 2 (Homo sapiens) (UniProt P09038). As to the kind of experiment: FGF2 binders on small-molecule microarrays, primary screen, biochemical, small-molecule microarray, 635/667 nm fluorescence (AID 1133). The note with it: small-molecule microarray binding, FGF2, fluorescence 635/667; higher = more signal.
A short description of test [17]: mitochondrial membrane potential change in A549 cells, profiling panel, cell-based, JC-1 fluorescence, basal, 24 h, 100 nL (AID 1138).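 Further: A549 lung adenocarcinoma cells under basal conditions with no added stimulus; test concentration not given here.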 The note with it: higher = more signal.
The test system of test [18] is Lefty1. As to the kind of experiment: Lefty1 binders on small-molecule microarrays, primary screen, biochemical, small-molecule microarray, 635/667 nm fluorescence (AID 1139). The note with it: small-molecule microarray binding, fluorescence 635/667; higher = more signal.
For test [19], the system named is wheat germ agglutinin (Triticum aestivum), Alexa647-labelled. As to the kind of experiment: wheat germ agglutinin binders on compound microarrays, profiling panel, artefact control for SMM control-protein annotation, biochemical, small-molecule microarray, 635/667 nm fluorescence (AID 1140).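 Further: score merges 667 nm feature emission with signal to noise over triplicate slides.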 The note with it: WGA-A647 binding, 635 nm fluorescence, higher = more signal.

Test [20] has as its target Luciferin 4-monooxygenase (Photinus pyralis) (UniProt P08659). The experiment in a line: firefly luciferase enzyme inhibitors, primary screen, biochemical, luminescence, purified enzyme, 2006 set (AID 1141).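 Further: cell-free assay with purified firefly luciferase at 100 ng per well in PBS; test concentration not given here.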 The note with it: SteadyGlo luminescence, 30 min, higher = more signal, called active from +8 up or from −8 down.

Chain of Concanavalin-A (Canavalia ensiformis) (P02866 whole entry, looked up): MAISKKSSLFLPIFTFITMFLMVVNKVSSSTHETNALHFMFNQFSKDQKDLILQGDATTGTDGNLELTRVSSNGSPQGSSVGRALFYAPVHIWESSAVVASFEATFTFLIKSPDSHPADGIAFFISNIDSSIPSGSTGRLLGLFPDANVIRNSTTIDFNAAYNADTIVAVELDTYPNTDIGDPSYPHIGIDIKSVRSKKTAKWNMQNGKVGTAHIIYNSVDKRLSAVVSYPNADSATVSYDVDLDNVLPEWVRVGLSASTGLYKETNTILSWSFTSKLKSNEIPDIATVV
Chain of Luciferin 4-monooxygenase (Photinus pyralis) (P08659 whole entry, looked up): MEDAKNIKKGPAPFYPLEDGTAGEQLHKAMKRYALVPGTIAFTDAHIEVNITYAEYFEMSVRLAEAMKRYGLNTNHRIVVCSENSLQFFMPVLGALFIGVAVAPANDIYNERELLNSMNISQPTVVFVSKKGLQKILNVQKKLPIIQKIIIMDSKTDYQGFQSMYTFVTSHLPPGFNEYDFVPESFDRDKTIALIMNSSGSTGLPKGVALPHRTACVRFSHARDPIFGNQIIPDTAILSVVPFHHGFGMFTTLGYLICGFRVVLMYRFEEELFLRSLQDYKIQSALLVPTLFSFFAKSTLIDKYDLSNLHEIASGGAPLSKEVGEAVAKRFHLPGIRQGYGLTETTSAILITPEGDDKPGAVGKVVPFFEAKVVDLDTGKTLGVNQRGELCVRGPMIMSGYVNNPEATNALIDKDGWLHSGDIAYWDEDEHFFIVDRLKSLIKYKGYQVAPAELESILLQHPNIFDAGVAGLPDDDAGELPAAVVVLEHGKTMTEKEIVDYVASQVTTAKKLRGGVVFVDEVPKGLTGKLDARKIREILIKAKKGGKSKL
Chain of Fibroblast growth factor 2 (Homo sapiens) (P09038 whole entry, looked up): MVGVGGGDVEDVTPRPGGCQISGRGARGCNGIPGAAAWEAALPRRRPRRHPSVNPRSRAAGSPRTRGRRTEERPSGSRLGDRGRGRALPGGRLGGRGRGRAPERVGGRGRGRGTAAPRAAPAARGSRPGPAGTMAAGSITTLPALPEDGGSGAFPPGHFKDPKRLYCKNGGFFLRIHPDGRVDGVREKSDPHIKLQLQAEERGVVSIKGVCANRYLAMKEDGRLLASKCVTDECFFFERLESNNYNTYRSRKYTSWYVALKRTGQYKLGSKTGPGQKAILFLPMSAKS
Chain of Follistatin (Homo sapiens) (P19883 whole entry, looked up): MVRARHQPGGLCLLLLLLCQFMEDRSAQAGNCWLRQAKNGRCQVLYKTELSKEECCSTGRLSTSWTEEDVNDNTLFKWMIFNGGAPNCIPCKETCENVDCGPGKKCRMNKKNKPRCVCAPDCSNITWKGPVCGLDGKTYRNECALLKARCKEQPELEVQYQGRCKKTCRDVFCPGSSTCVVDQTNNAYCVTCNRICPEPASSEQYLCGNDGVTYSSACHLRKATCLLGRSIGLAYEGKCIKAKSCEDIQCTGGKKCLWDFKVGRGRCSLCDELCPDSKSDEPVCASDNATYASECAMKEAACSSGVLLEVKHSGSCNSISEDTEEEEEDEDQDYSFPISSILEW
Chain of Albumin (Bos taurus) (P02769 whole entry, looked up): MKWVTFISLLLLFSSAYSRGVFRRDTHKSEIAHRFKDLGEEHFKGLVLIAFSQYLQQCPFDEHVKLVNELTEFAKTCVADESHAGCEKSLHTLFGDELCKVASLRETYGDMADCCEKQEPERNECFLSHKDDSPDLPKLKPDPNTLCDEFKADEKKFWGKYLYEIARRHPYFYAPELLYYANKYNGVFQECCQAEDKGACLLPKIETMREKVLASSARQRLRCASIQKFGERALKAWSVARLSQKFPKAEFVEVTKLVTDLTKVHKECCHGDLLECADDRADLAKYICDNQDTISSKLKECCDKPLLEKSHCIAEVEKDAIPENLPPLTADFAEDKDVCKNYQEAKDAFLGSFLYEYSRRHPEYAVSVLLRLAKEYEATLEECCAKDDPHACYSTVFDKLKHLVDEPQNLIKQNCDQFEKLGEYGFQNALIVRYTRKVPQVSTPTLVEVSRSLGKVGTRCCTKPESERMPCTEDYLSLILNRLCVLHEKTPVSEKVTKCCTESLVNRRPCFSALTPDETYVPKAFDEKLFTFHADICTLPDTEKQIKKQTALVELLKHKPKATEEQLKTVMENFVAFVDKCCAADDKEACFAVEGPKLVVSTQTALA
Chain of Focal adhesion kinase 1 (Homo sapiens) (Q05397 whole entry, looked up): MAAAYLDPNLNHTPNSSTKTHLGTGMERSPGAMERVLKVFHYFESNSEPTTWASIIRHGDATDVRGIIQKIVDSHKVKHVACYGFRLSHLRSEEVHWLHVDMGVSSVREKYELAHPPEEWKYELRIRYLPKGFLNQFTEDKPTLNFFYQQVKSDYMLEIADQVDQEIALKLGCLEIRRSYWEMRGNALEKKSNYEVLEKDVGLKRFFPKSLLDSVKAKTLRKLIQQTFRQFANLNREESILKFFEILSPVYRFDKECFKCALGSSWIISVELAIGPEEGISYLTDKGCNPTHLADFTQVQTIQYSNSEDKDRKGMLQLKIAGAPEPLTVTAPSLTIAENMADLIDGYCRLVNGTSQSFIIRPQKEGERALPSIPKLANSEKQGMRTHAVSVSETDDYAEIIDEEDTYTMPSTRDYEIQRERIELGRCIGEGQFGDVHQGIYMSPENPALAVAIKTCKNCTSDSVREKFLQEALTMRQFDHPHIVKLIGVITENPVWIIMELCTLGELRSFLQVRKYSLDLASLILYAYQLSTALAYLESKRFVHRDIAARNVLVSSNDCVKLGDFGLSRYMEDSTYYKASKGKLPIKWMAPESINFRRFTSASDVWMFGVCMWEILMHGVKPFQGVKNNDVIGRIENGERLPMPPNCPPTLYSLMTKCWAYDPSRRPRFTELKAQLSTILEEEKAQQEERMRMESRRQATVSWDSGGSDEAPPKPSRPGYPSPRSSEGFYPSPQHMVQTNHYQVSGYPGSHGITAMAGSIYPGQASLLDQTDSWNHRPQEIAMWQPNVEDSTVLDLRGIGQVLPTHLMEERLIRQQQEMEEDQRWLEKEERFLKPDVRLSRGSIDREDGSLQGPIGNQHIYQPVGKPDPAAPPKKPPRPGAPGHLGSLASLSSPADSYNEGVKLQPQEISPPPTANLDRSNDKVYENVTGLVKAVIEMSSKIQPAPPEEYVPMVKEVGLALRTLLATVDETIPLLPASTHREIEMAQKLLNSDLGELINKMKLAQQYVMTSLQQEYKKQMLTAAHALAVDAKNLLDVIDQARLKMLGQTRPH

Regarding `CC(c1ccccc1)C(O)C1C=CC2C(=O)N(c3ccccc3)C(=O)C2N1Nc1ccccc1` (stereo not given), the composite z-score is 1.01 in test [1]; 0.298 in test [3]; -0.112 in test [4]; 0.493 in test [5]; 3.12 in test [6]; 0.426 in [7]. Further, the composite z-score in test [8] is 1.34; in [9], -0.298; in test [10] it was 1.11; in test [11] it was 0.546; in test [12] it was 1.28; in test [13], 0.476. The composite z-score in test [14] is 1.03; in test [15] it was 1.03; in [16] it was -0.124; in test [18], 0.858; in [19], 1.02. The composite Z-score in test [2] was 0.304 (inactive). The z-score in [17] was -1.27; in test [20] it was -0.674 (inactive).
Take `O=C(NC1CC1)[C@@H]1c2ccccc2C(=O)N(Cc2cc(F)cc(C(F)(F)F)c2)[C@H]1c1ccc(CO)cc1`: the composite z-score in [1] was 0.416; in test [3] it was -0.182; in test [4] it was -0.112; in test [5], 0.237; in test [6], 0.668; in test [7], 0.747. The composite z-score in [8] is 0.521; in test [9] it was -0.791; in test [10], 0.0427; in test [11], 1.23; in test [12], -0.454; in test [13], 0.315. In addition, the composite z-score in [14] is -0.399; in test [15], 0.542; in [16], -0.258; in test [18], -0.396; in test [19] it was 0.569. Besides, the composite Z-score in test [2] was -0.0461 (inactive). Moreover, the z-score in test [17] was 0.739; in [20] it was -0.124 (inactive).
For the molecule `CS(=O)(=O)CCOC(=O)C1=CC(CCCO)=CC(c2ccc(CN3CCCC3)cc2)N(Cc2cccc(OC(F)(F)F)c2)C=C1C(=O)OCCS(C)(=O)=O` (stereo not given), the composite z-score was 0.0883 in [1]; 0.111 in test [3]; -0.0254 in [4]; 0.454 in test [5]; 1.16 in test [6]; 0.0212 in test [7]. Also, the composite z-score in [8] was 1.26; in test [9], 0.379; in test [10], 0.644; in test [11] it was 1.26; in test [12] it was 1.09; in test [13] it was 0.366. For the same molecule, the composite z-score in test [14] worked out at 0.675; in test [15], 0.962; in test [16] it was 0.964; in [18], 0.889; in [19], 0.404. In addition, in test [2], the composite Z-score was 0.25 (inactive). Moreover, the z-score was 3.17 in test [17] and -2.68 (inactive) in test [20].
Take `COCC(=C=CC[C@H](O)c1cccc(OCCO)c1)CCO`: the composite z-score in [1] is 0.663; in test [3] it was -0.0311; in test [4], -0.166; in [5] it was 0.462; in test [6] it was 1.44; in test [7], -0.0637. The composite z-score in test [8] was 0.431; in [9], 0.247; in [10] it was -0.042; in test [11], -0.115; in test [12], 0.0665; in test [13] it was -0.0436. In addition, the composite z-score is -0.535 in [14]; 1.32 in test [15]; 0.131 in [16]; 1.48 in [18]; -0.262 in [19]. Moreover, the composite Z-score in [2] is -0.0662 (inactive). Moreover, the z-score in test [17] is -0.0195; in test [20], 0.415 (inactive).
Consider `COCCOC(=O)N1C(=O)[C@@]2(c3cc(C#CC4(O)CCCCCC4)ccc31)[C@H](c1ccccc1OCCO)N1[C@H](c3ccccc3)[C@H](c3ccccc3)OC(=O)[C@H]1[C@@H]2C(=O)N1CCc2cc(OC)c(OC)cc2C1`, for which the composite z-score in test [1] is 0.223; in test [3], 0.0039; in test [4], -0.0817; in [5], 0.527; in [6], 1.89; in test [7], 0.612. The composite z-score is 1.29 in test [8]; -0.225 in test [9]; 1.13 in test [10]; 2.27 in [11]; 1.23 in test [12]; 0.669 in test [13]. Further, the composite z-score in test [14] amounted to 0.895; in test [15] it was 0.653; in [16], 0.461; in test [18] it was 0.8; in test [19] it was 0.632. Besides, the composite Z-score in [2] is 0.758 (inactive). For the same molecule, the z-score in [17] was -0.932; in test [20], -0.022 (inactive).
Take `CC[C@@H]1C=C(C(=O)O)[C@H](c2ccc(C)cc2)N1S(=O)(=O)c1ccc(C)cc1`: the composite z-score was 0.74 in [1]; 0.0876 in test [3]; -0.101 in test [4]; 0.759 in test [5]; 0.969 in test [6]; 0.0014 in test [7]. Besides, the composite z-score is 1.19 in test [8]; -0.697 in [9]; 0.759 in [10]; -0.479 in test [11]; 1.23 in test [12]; 0.827 in [13]. For the same molecule, the composite z-score is 0.915 in [14]; 0.163 in [15]; 0.0388 in test [16]; 0.285 in [18]; 0.568 in [19]. Further, the composite Z-score in test [2] was 0.827 (inactive). Besides, the z-score in test [17] is -0.233; in test [20], 2.28 (inactive).
As for `CC(CO)N1C(=O)[C@@H]2C3C(=O)OCCC/C=C\[C@H]3OC23C=CCN(CCN2CCOCC2)C(=O)[C@@H]13` (stereo not given in full), the composite z-score in [1] was -0.424; in test [3], -0.21; in test [4] it was -0.147; in test [5], 0.366; in test [6] it was -0.463; in test [7], -0.277. Also, the composite z-score is 0.191 in test [8]; -0.0493 in test [9]; 0.272 in test [10]; 0.537 in test [11]; -0.624 in [12]; -0.181 in test [13]. Besides, the composite z-score in test [14] was -1.1; in [15] it was 0.205; in [16], 0.186; in test [18] it was 0.376; in test [19] it was -0.169. Also, the composite Z-score in test [2] is 0.286 (inactive). The z-score is 1.08 in test [17] and -0.523 (inactive) in [20].
In the case of `[N-]=[N+]=Nc1ccccc1C[C@]1(C(=O)NCc2ccccc2)N=C(c2ccc(OCCCO)cc2)O[C@H]1c1ccccc1N=[N+]=[N-]`, the composite z-score in test [1] is 0.896; in [3], 0.555; in [4], -0.0211; in test [5] it was 0.676; in test [6], 2.63; in [7], 0.458. Moreover, the composite z-score in [8] was 1.06; in test [9] it was -0.124; in test [10], 1.13; in test [11] it was 1.88; in test [12] it was 1.16; in [13], 0.414. Besides, the composite z-score is 1 in test [14]; 0.547 in [15]; -0.165 in test [16]; 0.376 in test [18]; 0.824 in test [19]. Also, in test [2], the composite Z-score was 0.411 (inactive). For the same molecule, the z-score was 1.08 in test [17] and -3.77 (inactive) in test [20].
